Source: PubChem (National Center for Advancing Translational Sciences (NCATS))
Rows were chosen to be rich in hits. Some 21% of all compounds tested hit in one or more screens of this group.
ClpP mod = qHTS Assay for Activators of ClpP | AID 651965, 2013 | purified B. subtilis ClpP, FRET peptide cleavage, 20 min | Potency, µM (doses to about 57.5 µM), for the others: at the highest dose activity change, negative = active | ATP-dependent Clp protease proteolytic subunit (Bacillus subtilis (strain 168)), P80244 | 340,000 compounds, 1.9% hits; active = well fitted falling curve with a large enough effect; inconclusive = small, poorly fitted or top-dose-only effect; inactive = no such curve, though single readings can be large or run the other way; note: potency is the fitted concentration of half-maximal effect; the source files actives as falling curves though it sought activators and does not explain the sign; nearly all actives have a fitted effect of over 65% in size
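Purified B. subtilis ClpP, 10 microg/mL final in Tris/HCl pH8 with KCl, BSA, glycerol and Tween-20, cleaved an Abz/nitrotyrosine-quenched decapeptide. Fluorescence (ex 320, em 430) was read at 0 and 20 min at room temperature. Delta was normalized to 5.8 microM ADEP and DMSO/no-enzyme controls.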
DRD3 antagonist = qHTS of D3 Dopamine Receptor Antagonist: qHTS; D3R cells, DiscoveRx beta-arrestin luminescence, antagonist mode; stronger effect = lower value; max response, negative = inhibition, %; 360,000 compounds, 2.5% hits; AID 652054, 2013; in the data active = max response below about -50%; inconclusive = no clear call, values can overlap the other calls; note: % is set by controls: 0 for no effect and ±100 for the full control effect
Target sequence (P35462 whole entry, looked up): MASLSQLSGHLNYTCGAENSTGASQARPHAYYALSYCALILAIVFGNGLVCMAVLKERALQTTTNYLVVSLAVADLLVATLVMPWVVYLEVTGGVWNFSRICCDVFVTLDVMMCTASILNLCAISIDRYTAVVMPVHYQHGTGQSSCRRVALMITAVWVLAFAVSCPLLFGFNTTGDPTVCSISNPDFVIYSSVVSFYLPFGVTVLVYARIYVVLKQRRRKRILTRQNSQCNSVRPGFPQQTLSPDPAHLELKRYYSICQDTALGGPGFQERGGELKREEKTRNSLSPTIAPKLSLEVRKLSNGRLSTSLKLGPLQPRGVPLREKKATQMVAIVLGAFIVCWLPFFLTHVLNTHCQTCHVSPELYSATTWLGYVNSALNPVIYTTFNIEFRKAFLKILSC
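Cells expressing the human receptor were seeded at 1500 cells/well, incubated overnight at 37 degrees C in 5% CO2, then exposed to library compounds with dopamine controls for 90 minutes at 37 degrees C before luminescent detection.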
DT40 TDP1 CPT = qHTS for Inhibitors of human tyrosyl-DNA phosphodiesterase 1 (TDP1): qHTS in cells in presence of CPT. AID 686979, 2013. Potency, µM (highest dose often 46.2 µM), inactives show top-dose activity change, negative = growth inhibition, hits mostly inhibitors. 420,000 compounds, 12% hits. chicken DT40 Tdp1-/-;hTDP1 cells + 20 nM CPT, ATP luminescence, 48 h; note: potency is the fitted concentration of half-maximal effect; % is set by controls: 0 for no effect and ±100 for the full control effect; nearly all actives have a fitted effect of over 55% in size
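Cell growth measured by CellTiter-Glo luminescence after a minimum 48 h, 37 C compound exposure with 20 nM CPT in Tdp1-knockout DT40 cells stably expressing hTDP1, seeded 400/well; qHTS titration format.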
TDP1 cell noCPT = qHTS for Inhibitors of human tyrosyl-DNA phosphodiesterase 1 (TDP1): qHTS in cells in absence of CPT. DT40 Tdp1-/- hTDP1 cells, no CPT, ATP luminescence, 48 h. Potency, µM (series often up to 46.2 µM), inactives show top-dose activity change, negative = growth inhibition, usual class: inhibitors. AID 686978, 2013. 420,000 compounds, 15% hits; note: potency is the fitted concentration of half-maximal effect; % is set by controls: 0 for no effect and ±100 for the full control effect; nearly all actives have a fitted effect of over 55% in size
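DT40 Tdp1-/-;hTDP1 cells, no CPT (DMSO vehicle only), 400 cells/well; compounds pin-transferred; ≥48 hr, 37 °C; CellTiter-Glo 30 min RT dark, luminescence read.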
DRD3 agonist = qHTS of D3 Dopamine Receptor Agonist: qHTS; 410,000 compounds, 0.58% hits; D(3) dopamine receptor (Homo sapiens), P35462; max activation, %; D3R DiscoveRx beta-arrestin cells, luminescence, 90 min; in the data active = max activation above about 30%; note: 0% is about no effect
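Agonist mode: compounds and dopamine controls were applied to plated cells for 90 min at 37 degrees C after an overnight attachment at 1500 cells/well. Luminescent read-out followed 30 - 60 minutes at room temperature with DiscoveRx detection reagent.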
IL-1B inflam inh = qHTS for Inhibitors of Inflammasome Signaling: IL-1-beta AlphaLISA Primary Screen | THP-1 LPS/ATP IL-1B secretion, AlphaLISA, 16 h; stronger effect = lower value | activity change, % at 57.5 µM | 360,000 compounds, 4.7% hits; in the data active = activity change below about -50%; inconclusive = mostly about -30% to -49%; note: % is set by controls: 0 for no effect and ±100 for the full control effect
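THP-1 cells pretreated 1 hr with compounds (up to 57.5 uM final), then stimulated with LPS (250 ng/mL final) plus ATP (1.25 mM final); secreted IL-1B measured by AlphaLISA after 16 hr, decreased signal indicating inhibition.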
Active calls of the source: *; i = inactive; ? = inconclusive; nt = no result given. Unless noted, calls come from the whole dose curve; as a rule, active = well fitted inhibition curve with a large enough effect; inconclusive = small, poorly fitted or top-dose-only effect; inactive = flat fitted curve, though single readings scatter.

SMILES	ClpP mod	DRD3 antagonist	DT40 TDP1 CPT	TDP1 cell noCPT	DRD3 agonist	IL-1B inflam inh
Cc1ccc(-c2nnc(Oc3cccc(C)c3)c3ccccc23)cc1	1%	-24	?	?	-17	-75*
O=c1[nH]c(O)c(C=Nc2ccc(Cl)cc2Cl)c(=O)[nH]1	nt	6	13%	8%	-5	4
COc1ccc(C2CC(=O)c3cc(-c4nc(-c5ccc(Cl)cc5)c(C)s4)c(=O)[nH]c3C2)cc1 (configuration not stated)	-7%	nt	?	1.8µM*	1	nt
O=C(COc1cccc2ccccc12)N/N=C/c1ccc(Sc2nc3ccccc3s2)o1	-7%	3	?	21µM*	4	-5
COc1ccc(CCNC(=O)Cn2cc(S(=O)(=O)Cc3ccc(F)cc3)c3ccccc32)cc1OC	-1%	nt	?	21µM*	-5	nt
CCCC1=[N+](CC(=O)c2ccccc2)CCn2cccc21	13%	18	23µM*	26µM*	-3	i
COc1cc(CCC(=O)Nc2c(C(=O)N3CCN(c4ccccc4)CC3)oc3ccccc23)on1	0%	-6	?	16µM*	-1	-61*
O=C(CN1C(=O)C2CCCCN2c2ccc(C(=O)N3CCCC3)cc21)NCc1ccccc1 (configuration not stated)	-13%	nt	-29%	?	10	nt
Cc1cc(NCCC(C)C)n2nc(C)c(-c3ccccc3)c2n1	28µM*	4	?	?	-12	?
COc1ccc(S(=O)(=O)N(CCCN2CCCC2=O)Cc2cc3c(C)cc(C)cc3[nH]c2=O)cc1	-12%	-8	?	?	-8	-54*
O=C(OCC(=O)c1c[nH]c2ccccc12)c1cccc([N+](=O)[O-])c1	0%	-20	-11%	11%	-5	0
COc1ccc(C2=C(N3CCN(c4cccc(C)c4)C(C)C3)c3ccccc3C2=O)cc1 (configuration not stated)	-2%	nt	21µM*	26µM*	10	nt
COc1ccc(S(=O)(=O)NCCSc2nnnn2-c2ccccc2)cc1OC	-7%	nt	16µM*	23µM*	-4	nt
CCCCNC(=O)C[C@@H]1C[C@@]2(C(=O)OC)CC(C)(C)CC=C2N(Cc2ccc3c(c2)OCO3)C1=O	2%	-12	16µM*	?	-5	-16
CSc1ccc(S(=O)(=O)Nc2ccccc2C(=O)N2CCOCC2)cc1	-3%	19	1%	6%	6	17
CCc1ccc(NC(=O)CN2C(=O)C(c3ccc(Cl)cc3)=NC23CCCCC3)cc1	1%	nt	?	?	6	nt
Cc1ccc(C)c(N2CCN(c3ccc(N4C(=O)COCC4=O)cc3[N+](=O)[O-])CC2)c1	0%	0	0%	-8%	0	27
Cc1cccc(C)c1OCC(=O)Nc1cccc(S(=O)(=O)N2CCCC2)c1	0%	15	?	13µM*	4	-25
Cc1ccc(C(=O)Nc2cccc(C(F)(F)F)c2)cc1NC(=O)c1ccno1	0%	1	?	12µM*	5	?
Cc1ccc(NC(=O)CSc2n[nH]c(-c3ccc(F)cc3)n2)cc1F	1%	nt	?	?	-10	nt
COc1cccc(C(C(=O)NC(C)(C)C)N(Cc2ccco2)C(=O)CCC(=O)Nc2cc(C)on2)c1OC (configuration not stated)	nt	-8	3%	29µM*	-16	-12
